Each structure is given as a SMILES string. The campaign covered roughly 1,000 compounds. About 270 (27%) were called active. No stated cut-off is given here; in the data, active means inhibition above about 14%; inactive means the rest. A selection follows.

Sequence of Methyl-CpG-binding domain protein 2 (Homo sapiens) (Q9UBB5 whole entry, looked up, the tested form may be a part): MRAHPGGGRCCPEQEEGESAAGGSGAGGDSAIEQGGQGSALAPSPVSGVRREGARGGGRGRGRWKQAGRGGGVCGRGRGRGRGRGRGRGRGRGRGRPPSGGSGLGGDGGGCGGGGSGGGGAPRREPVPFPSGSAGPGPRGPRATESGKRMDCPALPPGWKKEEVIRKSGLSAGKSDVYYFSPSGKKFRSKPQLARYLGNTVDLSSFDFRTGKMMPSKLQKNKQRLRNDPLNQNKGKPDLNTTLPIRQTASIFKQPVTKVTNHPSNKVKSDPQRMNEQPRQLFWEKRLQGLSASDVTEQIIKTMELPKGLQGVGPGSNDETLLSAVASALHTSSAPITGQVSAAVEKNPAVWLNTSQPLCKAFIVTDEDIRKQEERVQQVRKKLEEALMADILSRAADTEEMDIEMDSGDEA

This test has as its target Methyl-CpG-binding domain protein 2 (Homo sapiens) (UniProt Q9UBB5). Description: MBD2-DBD methyl-oligonucleotide interaction blockers – biochemical, TR-FRET, DNA-binding domain, human, confirmation (AID 720531). Conditions: TR-FRET MBD2-DBD binding to methylated oligonucleotide; at 4.4 µM; stronger effect = higher value.
`C=CCn1c(=S)[nH]c2scc(-c3ccco3)c2c1=O`: the inhibition was 27.2% (active). As for `C=CCN(C(=O)[C@@H](CCCC)[C@@H](O)c1ccc(Cl)cc1)c1ccccc1`, the figure is 3.23% (inactive); as for `COc1ccccc1C(=O)NNC(=O)CCN1C(=O)/C(=C\c2ccccc2)SC1=S`, 1.72% (inactive); as for `Brc1ccc(-c2n(-c3ccccn3)c3ccccc3[n+]2-c2ccccn2)cc1`, 76.4% (active).

Regarding `C=C1c2c(Cl)ccc(O)c2C(O)=C2C(=O)[C@]3(O)C(O)=C(C(N)=O)C(=O)[C@@H](N(C)C)[C@@H]3[C@@H](O)C12` (stereo not given in full), the inhibition was 7.25% (inactive). As for `Cc1cccc(NC(=O)C[C@H]2CC[C@H]3[C@@H](COc4ccc(NC(=O)Nc5ccccc5)cc4C(=O)N3C)O2)c1`, the figure is 8.99% (inactive); as for `Cc1ccc(C(=O)Nc2ccc3c(c2)OCO3)cc1S(=O)(=O)N1CCCCC1`, 5.06% (inactive); as for `COC(=O)c1cn(C)c2ccc(S(=O)(=O)N3CC(C)CC(C)C3)cc2c1=O` (stereo not given), 6.67% (inactive).

Consider `CCOC(=O)CCP(=O)(O)C(O)(c1ccccc1)c1ccccc1`, for which the inhibition is 5.44% (inactive). Turning to `COC(=O)c1cccc(NC(=O)c2cccc(N3C(=O)CCC3=O)c2)c1`, the inhibition was 1.64% (inactive). Consider `CCOC(=O)c1sc(NC(=O)CCN2CCOCC2)c(C(=O)OCC)c1C`, for which the inhibition is 1.01% (inactive). The result for `Nc1ccccc1C(=O)NC1CCCCNC1=O` (stereo not given) reads 0.65% (inactive). As for `COC(=O)c1ccc(CSc2nncn2N)cc1`, the figure is 1.91% (inactive); as for `COc1ccc2[nH]c3c(C)c4cc[n+](C)cc4c(C)c3c2c1`, 109% (active). The result for `CN(C)[C@@H]1C(=O)C(C(N)=O)=C(O)[C@@]2(O)C(=O)C3=C(O)c4c(O)ccc(Cl)c4[C@@H](O)[C@H]3C[C@@H]12` reads 0.76% (inactive); that for `O=C(CC1CCCCC1)Nc1c2c(nn1-c1ccc(F)cc1)CS(=O)(=O)C2`, 1.28% (inactive). For `C=CC1=C(C(=O)O)N2C(=O)[C@@H](NC(=O)/C(=N\OCC(=O)O)c3csc(N)n3)[C@H]2SC1`, the inhibition was 104% (active).

As for `COc1ccc(CNC(=O)c2c[nH]c3c(OC)cc(OC)cc3c2=O)cc1`, the inhibition is 3.79% (inactive). As for `CCOC(=O)c1ccc(-n2c(CCC(=O)O)ccc2-c2ccccc2)cc1`, the figure is -0.54% (inactive); as for `CO/N=C(/CS(=O)(=O)c1ccc(Br)cc1)c1ccc(OC)cc1`, 3.47% (inactive). With `O=c1ccc2c(-c3ccccc3S(=O)(=O)O)c3ccc(O)c(O)c3oc-2c1O`, the inhibition is 94.4% (active). Regarding `CC(C)c1nc(CNC(=O)CC2C(=O)NCCN2Cc2cccc(F)c2F)cs1` (stereo not given), the inhibition was 1.21% (inactive).

Turning to `CCN(CC)CCOc1ccc2c(c1)C(=NNC(=O)c1ccccn1)c1cc(OCCN(CC)CC)ccc1-2`, the inhibition was 112% (active). The result for `C=CCN1C(=O)c2ccc(C(=O)N3CCC(C(=O)OCC)CC3)cc2C1=O` reads 4.08% (inactive); that for `COC(=O)c1c(NC(=O)c2ccc(S(=O)(=O)N3CCOCC3)cc2)sc2c1CCN(C(C)C)C2`, 23.6% (active).

As to `Cc1ccc(Cc2cnc(N)s2)o1`, the inhibition was 2.75% (inactive). As for `Cc1c(C=O)n(C)n(-c2ccccc2)c1=O`, the figure is 6.3% (inactive); as for `CC(C)Oc1ccc(C2NC(=O)NC2=O)cc1` (stereo not given), 6.62% (inactive).

For the molecule `Cc1ccc(-c2ccnc3nc(Sc4ncc(C(F)(F)F)cc4Cl)nn23)cc1`, the inhibition is 3.6% (inactive). The result for `COC(=O)c1ccc2nc(C3CCCCC3)c(Cc3cccc(F)c3)n2c1` reads 4.72% (inactive); that for `Cc1cc(C)c2nc3nc(C)cc(C)c3c(N)c2c1`, 45.1% (active); that for `COc1ccc(OCc2cc(C(=O)NCC3(C)COC3)no2)c(Cl)c1`, -0.36% (inactive). As for `O=C(c1n[nH]c2c1CCC2)N1CCCC(Nc2cccc(F)c2)C1` (stereo not given), the figure is 3.32% (inactive); as for `Cc1ccc(C)c(NC(=O)c2ccc(OC(=O)c3ccco3)cc2)c1`, 4.94% (inactive). Take `CCOC(=O)C1C(=O)OC2(CCCC2)C1C(=O)OCC` (stereo not given): the inhibition was 1.9% (inactive). As to `CN(C)CCNC(=O)c1ccc(Cl)c2cc3ccccc3nc12`, the inhibition is 68.7% (active). The result for `Cc1cccc(CN2CCN(C3CN(Cc4cn(Cc5cc(C)cc(C)c5)nn4)S(=O)(=O)C3)CC2)c1` (stereo not given) reads 1.92% (inactive); that for `CCOc1ccc(N(CC(=O)NCCOc2ccccc2OC)S(=O)(=O)c2ccccc2)cc1`, 2.61% (inactive). As for `CCOc1ccc(S(=O)(=O)N2CCC(c3ccccc3)CC2)cc1C(=O)O`, the figure is 0.33% (inactive); as for `COc1ccc2c(c1)c(=Cc1ccc(N(C)C)cc1)c1cc(-c3ccccc3)[n+](C)n12`, 73% (active). The result for `COc1ccc(-n2cc(-c3ccccc3)c3c(=S)nc[nH]c32)cc1` reads 3.57% (inactive).

As for `CNC(=O)C[C@H]1C(=O)N(c2ccc(OC)cc2)C[C@@H]1Cc1ccccc1`, the inhibition is 2.83% (inactive). The result for `COc1nc(N(C)C)nc(N2CC(=O)N(CCNS(=O)(=O)c3ccc(C)cc3)C2=N)n1` reads 3.06% (inactive); that for `COC(=O)c1ccc2nc(-c3cccc(Br)c3)c(Cc3ccc(OC)cc3C)n2c1`, 8.39% (inactive); that for `CN(C(=O)COC(=O)c1cc(-c2ccco2)nc2ccccc12)C1CCS(=O)(=O)C1` (stereo not given), 32.3% (active).

Consider `Cc1ccccc1NC(=O)CN1C(=O)N/C(=C\c2cccn2-c2cccc(C(=O)O)c2)C1=O`, for which the inhibition is 21.2% (active). The result for `CCOc1cc(N2CCOCC2)c(OCC)cc1NC(=O)c1cc(C)nc2ccccc12` reads 2.46% (inactive). Regarding `CCOc1ccc(NC(=O)c2cc(C)nc3ccccc23)cc1`, the inhibition was 1.13% (inactive). The result for `CCOc1cc(-c2noc(CCCC(=O)NC3CCCCC3)n2)ccc1OC` reads 7.12% (inactive).

Turning to `c1ccc2cc3c(NCCN4CCOCC4)ccnc3cc2c1`, the inhibition is 25% (active). The result for `COc1ccc(COC[C@H](CC(C)C)N2CCN(C(=O)c3cccc(C(F)(F)F)c3)CCC2=O)cc1` reads 5.45% (inactive). As for `Cc1c(NS(=O)(=O)c2cc(C(=O)NCCc3ccc(F)cc3)cc(Cl)c2Cl)c(=O)n(-c2ccccc2)n1C`, the figure is 3.66% (inactive). As for `CCOc1ccc(-n2c(SCC(=O)Nc3ccc(OC)cc3)nc3sc4c(c3c2=O)CCN(C)C4)cc1`, the figure is 4.44% (inactive). On to `CC(=O)c1ccccc1NC(=O)COC(=O)C1COc2ccccc2O1` (stereo not given), for which the inhibition was -0.13% (inactive). As for `COC(=O)[C@]12C[C@H](CC(=O)NCCC(C)C)C(=O)N(CCc3ccc(OC)c(OC)c3)C1=C[C@H](C(C)(C)C)O[C@@H]2C`, the inhibition is 2.11% (inactive).

(Values after PubChem BioAssay AID720531 (The Scripps Research Institute Molecular Screening Center, 2013).)
